Compounds with a hit are over-represented: about 3.5% of the library has one in this group of screens.
TEAD-YAP block: TEAD-YAP interaction inhibition; HEK-TIYL cells, TEAD-Gal4/YAP UAS-luciferase luminescence; inhibition, % at 9.12 µM; 640,000 tested, 1.4% active; in the data active = inhibition above about 32%
FBW7 activator: human FBW7 E3 ligase activation, primary screen; Q969H0; AlphaScreen FBW7–phospho-cyclin E peptide binding, activator screen; normalized activity (activation), % at 26.1 µM; 650,000 tested, 0.13% active; in the data active = normalized activity above about 1.9%;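 also: purified mutant Fbw7 with reduced substrate affinity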
MITF primary: inhibitors of human MITF; O75030; AlphaScreen MITF homodimerization, bead proximity signal; inhibition, % at 2.6 µM; 650,000 tested, 0.91% active; AID 1259374; in the data active = inhibition above about 50%
Target sequence (O75030 whole entry, looked up): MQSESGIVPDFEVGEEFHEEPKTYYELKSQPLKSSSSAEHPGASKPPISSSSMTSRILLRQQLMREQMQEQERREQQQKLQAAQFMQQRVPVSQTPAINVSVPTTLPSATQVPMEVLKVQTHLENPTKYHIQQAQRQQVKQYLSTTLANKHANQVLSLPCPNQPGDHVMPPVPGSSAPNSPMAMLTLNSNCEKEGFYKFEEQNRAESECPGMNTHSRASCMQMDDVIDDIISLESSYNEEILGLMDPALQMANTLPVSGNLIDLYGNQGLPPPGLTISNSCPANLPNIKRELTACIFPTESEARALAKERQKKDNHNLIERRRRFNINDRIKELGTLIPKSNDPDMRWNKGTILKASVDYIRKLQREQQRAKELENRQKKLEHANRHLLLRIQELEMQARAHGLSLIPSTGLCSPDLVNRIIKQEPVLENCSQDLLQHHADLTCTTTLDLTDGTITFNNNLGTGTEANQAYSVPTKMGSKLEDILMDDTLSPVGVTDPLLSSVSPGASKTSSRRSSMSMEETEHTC
GPR151 ag: activators of human GPR151; Q8TDV0; PathHunter beta-arrestin GPR151 cells, luminescence; AID 1508602; 650,000 tested, 1% active; activation, % at 11.2 µM; in the data active = activation above about 4.9%
MITF confirm: human MITF inhibition, confirmation | shares compounds with MITF primary | AlphaScreen MITF homodimerization, biotin/His-MITF beads | inhibition, % at 2.6 µM | 4,700 tested, 16% active | AID 1259372;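 active = inhibition above a cutoff derived from the DMSO control wells, cut at about 28% in these data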;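 also: inhibitors lower the bead chemiluminescence by keeping MITF from dimerizing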
AS interf DR: optically interferes with AlphaScreen signal in dose response | shares compounds with MITF primary | AlphaScreen optical interference counterscreen, cell-free | IC50, µM | 480 tested, 6% active; call rule not given here
AlphaScreen intf2: counter-screen: compounds optically interfering with AlphaScreen; shares compounds with MITF primary; LysRS AlphaScreen counterscreen, signal interference, triplicate; inhibition, % at 2.6 µM; 4,700 tested, 7.6% active; AID 1259376;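 active = inhibition above a cutoff derived from the DMSO control wells, cut at about 30% in these data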
Of the large screens only hits and unclear results are named; the others gave an inactive call (follow-up assays come after a bar, where shown).

O=C(Cn1ncn2cccc2c1=O)N1CCC2(CC1)OCCO2	none
COc1cccc(CN2CCN(Cc3ccccc3)CC2)c1OC	MITF primary 68.6 | MITF confirm inactive | AlphaScreen intf2 inactive
CCOC(=O)CSCC(=O)Nc1ccc(Cl)cc1C(=O)c1ccccc1	none
CCc1ccc(N2C(=O)CC(=O)NC2=O)cc1	MITF primary 69 | MITF confirm inactive | AlphaScreen intf2 inactive
O=C(Cc1ccccc1)N1CCN(Cc2cccc(F)c2)CC1	MITF primary 54 | MITF confirm inactive | AlphaScreen intf2 inactive
CC(C)N1CCN(Cc2cccc(F)c2)CC1	MITF primary 61.5 | MITF confirm inactive | AlphaScreen intf2 inactive
O=C(Nc1ccc(Cl)cc1)N1CNC(=N[N+](=O)[O-])NC1	none
CCN(CC)c1ccc2c(C(F)(F)F)cc(=O)oc2c1	none
CCN1CCN(c2cnn(C34CC5CC(CC(C5)C3C(=O)O)C4)c(=O)c2Cl)CC1 (stereo not drawn)	none
COc1ccc(/C=C2\C(=O)NC(=O)N(c3ccc(Br)cc3)C2=O)cc1OC	none
COc1ccc(CCNCc2cc(Cl)c3c(c2)OCCO3)cc1	none
Fc1ccc(CN2CCN(Cc3cccc(Cl)c3)CC2)cc1	MITF primary 68.2 | MITF confirm inactive | AlphaScreen intf2 inactive
CC(C)N1CCN(Cc2ccncc2)CC1	MITF primary 82 | MITF confirm inactive | AlphaScreen intf2 inactive
OCCN1CCN(Cc2cccc(Br)c2)CC1	MITF primary 91 | MITF confirm inactive | AlphaScreen intf2 inactive
C=CCN1C(=O)/C(=C\c2cc(Cl)c(O)c(OC)c2)C(=O)NC1=S	none
COc1ccc(CN2CCN(Cc3ccc(Cl)cc3)CC2)cc1	MITF primary 83 | MITF confirm inactive | AlphaScreen intf2 inactive
COc1ccc(-n2c(-c3ccccc3Cl)nc3ccccc3c2=O)cc1	none
N/C(=N\[N+](=O)[O-])N/N=C\c1ccc(-c2ccc(O)c(C(=O)O)c2)o1	MITF primary 75 | MITF confirm 79 | AS interf DR inactive | AlphaScreen intf2 inactive
Cc1ccc(-n2c(/C=C/c3ccc(F)cc3)nc3ccccc3c2=O)cc1C	none
CN1CC=C(c2noc(CCC(=O)Nc3nc4ccccc4s3)n2)CC1	none
Cc1cccc(CN2CCN3C(=O)[C@@H]4C[C@@H](O)CN4C(=O)[C@H]3C2)n1	none
CCOc1cc(CN2CCN(C(C)CC)CC2)ccc1OC (stereo not drawn)	MITF primary 74 | MITF confirm inactive | AlphaScreen intf2 inactive
COc1cccc(CN2CCN(C(C)C)CC2)c1	none
COc1ccc(CN2CCN(Cc3ccccc3)CC2)c(OC)c1	MITF primary 67.0 | MITF confirm inactive | AlphaScreen intf2 inactive
Fc1ccc(CN2CCN(Cc3ccccc3)CC2)cc1	MITF primary 59 | MITF confirm inactive | AlphaScreen intf2 inactive
CCc1c(C(=O)NC(c2ccccc2)c2ccncc2)c(=O)cc(C)n1Cc1cccs1 (stereo not drawn)	none
CCC(C)N1CCN(Cc2ccc(OC)c(Br)c2)CC1 (stereo not drawn)	MITF primary 82 | MITF confirm inactive | AlphaScreen intf2 inactive
COc1ccccc1-n1c(/C=C/c2ccc(Br)cc2)nc2ccccc2c1=O	none
O=C(c1ccoc1)N1CCC2(CC1)OCc1ccccc1O2	none
O=C1NC(=O)N(CCc2ccc(F)cc2)C(=O)/C1=C\c1ccc(O)c(O)c1	none
CN(C)C(=O)On1c(-c2ccccc2)nc2ccc([N+](=O)[O-])cc21	none
OC1(c2ccccn2)CC2CCC(C1)N2CCc1ccccc1 (stereo not drawn)	none
CC(C)N1CCN(Cc2cccc(Br)c2)CC1	MITF primary 82 | MITF confirm inactive | AlphaScreen intf2 inactive
CCN(CC)c1ncnc2c1ncn2[C@@H]1O[C@H](COP(=O)(O)OP(=O)(O)C(Br)(Br)P(=O)(O)O)C(O)[C@@H]1O (stereo partly drawn)	MITF primary 73 (no result: TEAD-YAP block) | MITF confirm 88 | AS interf DR inactive | AlphaScreen intf2 inactive
O=C(Cc1ccccc1)N1CCN(Cc2cccnc2)CC1	MITF primary 69 | MITF confirm inactive | AlphaScreen intf2 inactive
CC(=O)c1ccc(N2CCN(Cc3cc(F)ccc3F)CC2)cc1	MITF primary 60.6 | MITF confirm inactive | AlphaScreen intf2 inactive
CCOc1cccc(OCC)c2c(C)nc(C)c1-2	MITF primary 76 | MITF confirm 82 | AlphaScreen intf2 inactive
FC(F)(F)c1ccccc1CNCCc1ccc2c(c1)OCO2	MITF primary 55 | MITF confirm inactive | AlphaScreen intf2 inactive
COc1ccc(CN2CCN(CCO)CC2)cc1OC	none
CN1CCC2(C1)Oc1ccccc1O2	MITF primary 55.1 | MITF confirm inactive | AlphaScreen intf2 inactive
Cc1cc(-c2ccccc2)[n+]2nc(N)sc2n1	none
CN(C)C1C(=O)C(C(N)=O)=C(O)C2(O)C(=O)C3=C(O)c4c(O)cccc4C(C)(O)C3CC12 (stereo not drawn)	MITF primary 51 | MITF confirm 43 | AS interf DR inactive | AlphaScreen intf2 inactive
CCOP(=O)(OCC)SCc1ccccc1	MITF primary 53.3 | MITF confirm inactive | AlphaScreen intf2 inactive
CN1CCN(C(=O)Cc2ccccc2Cl)CC1	none
CC1(C)C(C(=O)Nc2cccc(Br)c2)C1(C)C	none
CCOc1ccc(CN2CCN(CCO)CC2)cc1	none
O=C(Cc1ccccc1)N1CCN(Cc2ccccc2Cl)CC1	MITF primary 57 | MITF confirm inactive | AlphaScreen intf2 inactive
CCOc1cccc(OCC)c2c(C)[n+](C)c(C)c1-2	MITF primary 73 | MITF confirm 79 | AS interf DR inactive | AlphaScreen intf2 inactive
CCC(C)N1CCN(Cc2cccc(Br)c2)CC1 (stereo not drawn)	MITF primary 73 | MITF confirm inactive | AlphaScreen intf2 inactive
CCOc1cc(CN2CCN(CCO)CC2)ccc1OC	none
CN(C)[C@@H]1C(=O)C(C(N)=O)=C(O)[C@@]2(O)C(=O)C3=C(O)c4c(O)cccc4[C@@](C)(O)[C@H]3C[C@@H]12	none
CC(C)N1CCN(Cc2ccc(F)cc2)CC1	MITF primary 55 | MITF confirm inactive | AlphaScreen intf2 inactive
CCc1ccc(CN2CCN(Cc3cccc(Cl)c3)CC2)cc1	MITF primary 63.6 | MITF confirm inactive | AlphaScreen intf2 inactive
CCc1nnc(NC(=O)CCc2nc(C3=CCN(C)CC3)no2)s1	MITF primary 58.3 | MITF confirm 59.7 | AlphaScreen intf2 39.0
Brc1ccccc1CN1CCN(Cc2ccc3c(c2)OCO3)CC1	MITF primary 60 | MITF confirm inactive | AlphaScreen intf2 inactive
CSc1cc(C)c2c(c1)COC1(CCN(C(=O)Nc3cccs3)CC1)O2	none
CC1CN=C(NCc2ccccn2)S1 (stereo not drawn)	none
CCC(CC)N1CCN(Cc2cccc(F)c2)CC1	MITF primary 73.1 | MITF confirm inactive | AlphaScreen intf2 inactive
